About 31,000 (8.9%) of roughly 350,000 compounds were called active. Where a call stands in place of a potency, no number is given. Not shown: some 15% with an inconclusive outcome. Calls come from the whole dose curve; as a rule, active = well fitted inhibition curve with a large enough effect; inconclusive = small, poorly fitted or top-dose-only effect; inactive = no such curve, though single readings can be large or run the other way. Many of the other results were omitted from the sample, so actives are more common in it than they were.
Each compound was assayed against Histone-lysine N-methyltransferase EHMT2 (Homo sapiens) (UniProt Q96KQ7) (assay: qHTS Assay for Inhibitors of Histone Lysine Methyltransferase G9a). Conditions: G9a H3K9 monomethylation, AlphaScreen, 2 h; series mostly up to 59 µM.
Chain of Histone-lysine N-methyltransferase EHMT2 (Homo sapiens) (Q96KQ7 913-1193 limits assumed): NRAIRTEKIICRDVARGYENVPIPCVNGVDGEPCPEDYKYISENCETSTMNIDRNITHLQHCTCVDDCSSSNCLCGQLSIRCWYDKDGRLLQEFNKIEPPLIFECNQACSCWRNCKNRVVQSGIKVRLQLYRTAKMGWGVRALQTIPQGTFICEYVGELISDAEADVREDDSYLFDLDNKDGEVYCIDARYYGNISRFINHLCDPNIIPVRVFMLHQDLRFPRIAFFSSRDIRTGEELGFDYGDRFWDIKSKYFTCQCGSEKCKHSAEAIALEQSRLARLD
Excerpt: Methylated lysines, on the N-terminal tails of histone proteins serve as epigenetic markers to recruit factors that can then modify local chromatin structure to lead to functional consequences. G9a and other members of the SUV39 family of the SET domain-containing superfamily of histone lysine methyltransferases (HMT) have been identified to specifically methylate Lys9 of histone H3 (H3K9). G9a catalyzes the mono- and di-methylation of H3K9 in mammalian euchromatic regions, where the resulting H3K9me2 is indicative of transcriptional repression. […] The inhibition of G9a will result in transcriptional activation and work synergistically with DNA methyltransferase and histone deacetylase inhibitors, to kill cancer cells. This qHTS assay for identification of G9a inhibitors is a chemiluminescence based AlphaScreen (PerkinElmer). Methylation of biotinylated-histone peptide is measured through specific antibody-based detection, in conjunction with streptavidin-coated donor and anti-IgG antibody-coated acceptor beads. The method is particularly well suited for detection of inhibitors acting by the desired histone peptide competitive mechanism and is applicable to testing other HMTs. Although AlphaScreen has significant advantages with its utility in a variety of epigenetic target assays, the primary screening data provided in this deposition should be used with caution due to the prevalence of screening artifacts. An AlphaScreen counterscreen is highly recommended to be run against any putative actives to eliminate non specific artifacts. Alternatively, one can use other AlphaScreen assays in PubChem to filter out promiscuous hits. Quinn et al. A chemiluminescence-based method for identification of histone lysine methyltransferase inhibitors. Mol Biosyst 6(5): 782-8. 2010. PMID: 20567762 [2] Baell,Holloway. New substructure filters for removal of pan assay interference compounds (PAINS) from screening libraries and for their exclusion in bioassays. J Med Chem. 53(7):2719-40. 2010. PMID: 20131845 NIH Molecular Libraries Probe Production Network [MLPCN] NIH Chemical Genomics Center [NCGC] Structural Genomics Consortium (SGC) NIH Grant: 5U54 MH084681-02
To each well of a 1,536w plate, 2ul of HMT enzyme (final 20nM) were added, using a nanoliter dispenser. The G9a- and GLP-inhibitor BIX-01294 (CID: 25150857) are used as an intraplate control, with a 16-point titration in duplicate. A Kalypsys pin-tool transferred 23nl of library compound solution in DMSO to each well. Following a 15 min incubation of enzyme with compounds at room temperature, 1ul mixture of b-H3K9 peptide substrate (final 500nM) and SAM cofactor (final 20uM) were added. Reactions were allowed to proceed at room temperature for 2 hours. Methylated b-H3K9 peptide product was detected with 0.5 ug/mL rabbit polyclonal anti-monomethyl histone H3K9 antibody (Abcam Inc., Cambridge, MA) and 20 ug/mL each streptavidin-coated donor and anti-rabbit IgG acceptor AlphaScreen beads. Antibody and beads were added in a 1ul dispense, for a final volume of 4ul, and plates were incubated, protected from the light, for 10 min at room temperature. Microplates were then read on an EnVision multilabel plate reader using the 1,536 plate HTS AlphaScreen aperture (excitation time 80 ms, measurement time 240 ms).
Note: nearly all actives have a fitted effect of over 75% in size.
Potency is the fitted concentration of half-maximal effect.

Structure (SMILES) | Potency | activity, negative = inhibition
Cc1ccc(C(=O)N/C(=C\c2cn(S(=O)(=O)N(C)C)c3ccccc23)C(=O)N2CCCC2)cc1 | – | 14.9% [at 102 µM] (inactive)
CC(=O)c1c(C)[nH]c(C(=O)N2CCN(S(=O)(=O)c3ccc(F)c(F)c3)CC2)c1C | inactive | –
COc1ccc(NS(=O)(=O)c2ccc(NC(C)=O)cc2)cc1OC | inactive | –
COc1cccc(NC(=O)N2CCN(C(=O)c3nsc4ccccc34)CC2)c1 | inactive | –
COC(=O)c1ccccc1NC(=O)c1cncc(Br)c1 | inactive | –
Cc1ccsc1C(=O)OCC(=O)Nc1cccc(F)c1 | – | 19.6% [at 12.7 µM] (inactive)
COc1cccc2sc(Nc3nc(C)c(C(C)=O)s3)nc12 | inactive | –
Cc1ccc2nc(NC(=O)c3nc(SCc4ccccc4F)ncc3Cl)sc2c1 | inactive | –
O=S(=O)(c1ccc(NC(=S)NN=C(C2CC2)C2CC2)cc1)N1CCOCC1 | 1.78 µM (active) | –
Cc1c(Cl)cccc1NC(=O)C1CCCN(C(=O)c2cnn(-c3ccccc3)c2-n2cccc2)C1 (centres undefined) | inactive | –
CCCCCCn1c(CN2CCCC(C)C2)nc2c1c(=O)n(C)c(=O)n2C (centres undefined) | inactive | –
O=C(CCS(=O)(=O)c1cc(Br)cc2c1N(C(=O)C1CC1)CC2)Nc1ccc(Br)cc1F | inactive | –
O=C(Nc1ccccc1N1CCCC1)c1ccc(F)c(S(=O)(=O)N2CCOCC2)c1 | – | -5.62% [at 0.501 µM] (inactive)
CC(O)CN(Cc1ccc(Cl)cc1)CC(C)O (centres undefined) | 14.1 µM (active) | –
CCC(C)n1c(-c2cc(OC)c(OC)c(OC)c2)nc2nc3ccccc3nc21 (centres undefined) | – | -1.08% [at 102 µM] (inactive)
CC(=O)N1c2ccc(S(=O)(=O)N3CCCCCC3)cc2CC1C(=O)NCc1ccccc1C (centres undefined) | inactive | –
COc1ccc(C(=O)Nc2nncs2)c(OC)c1 | 39.8 µM (active) | –
COc1cccc(CNC(=O)C2CCN(S(=O)(=O)c3ccc4c(ccn4C)c3)CC2)c1 | inactive | –
Cc1ccc(Cl)cc1N(C)C(=O)C1CCCN(c2ncnc3onc(-c4ccc(F)cc4)c23)C1 (centres undefined) | inactive | –
CCCOC(=O)c1ccc(N2C(=O)c3ccccc3C2=O)cc1 | inactive | –

Structure (SMILES) | Potency | activity, negative = inhibition
O=C(CNC(=O)c1ccccc1Br)NCCSc1ccc(Br)cc1 | – | -0.242% [at 102 µM] (inactive)
Cc1nn(-c2ccc(N3CCCCC3)nn2)c(C)c1CCC(=O)NCc1ccccc1F | inactive | –
CC(C)Oc1ccc(CNC(=O)C2CCN(c3nc4ccccc4n(C)c3=O)CC2)cc1 | inactive | –
Cc1cc(NC(=O)c2cccc(N3C(=O)CCC3=O)c2)no1 | inactive | –
CCOC(=O)c1ccccc1N1C(=O)C2Sc3[nH]c(=O)sc3C(/C=C/c3ccccc3)C2C1=O (centres undefined) | 3.16 µM (active) | –
CC(=O)c1ccc(NC(=O)c2nc3nc(C)cc(C(F)F)n3n2)cc1 | inactive | –
Cc1ccc(NC(=O)c2sc3nc(N)c(C#N)cc3c2N)cc1 | 7.94 µM (active) | –
Cc1ccc2[nH]c(=O)c(CN(CCCN(C)C)C(=O)Nc3cccc(Cl)c3)cc2c1 | inactive | –
O=C(Nc1ccc2ccccc2c1)/C(=C\c1ccc2c(c1)OCO2)NC(=O)c1ccco1 | inactive | –
O=C(COC(=O)Cc1ccc(Br)cc1)Nc1ccc(N2CCOCC2)cc1 | inactive | –
Cc1ccc(NC(=O)C(=O)NCc2ccco2)c(C)c1 | inactive | –
O=C1c2ccccc2NC(c2ccccn2)N1NS(=O)(=O)c1ccccc1 (centres undefined) | inactive | –
O=C(Nc1cccc(Cl)c1N1CCOCC1)c1cccnc1 | – | 49.1% [at 102 µM] (inactive)
COc1c(C)cccc1C(=O)Nc1cc(Cl)ccc1N1CCOCC1 | – | -5.78% [at 12.7 µM] (inactive)
CCCn1c(C2CCCN2c2nc(-c3ccc(C)cc3)cs2)nc2cc(Cl)c(N3CCCCC3)cc21 (centres undefined) | inactive | –
O=C(O)CN1c2cccc3cccc(c23)S1(=O)=O | 44.7 µM (active) | –
COc1ccccc1C(=O)COC(=O)CSCC(=O)Nc1cc(C)on1 | – | -33.7% [at 102 µM] (inactive)
Cn1cc(Cl)c(C(=O)NNC(=S)Nc2cccc(Cl)c2)n1 | 15.8 µM (active) | –
COC(=O)c1c(C)oc2ccc(N(C(=O)Oc3ccccc3)S(=O)(=O)c3ccccc3)cc12 | inactive | –
Cc1ccc(C(c2sc3nc(C)nn3c2O)N2CCN(c3ccccc3)CC2)cc1 (centres undefined) | – | 15.6% [at 12.7 µM] (inactive)

Structure (SMILES) | Potency | activity, negative = inhibition
CCn1c(NC(=O)c2ccccc2)c(-c2cccs2)c(=O)c2ccccc21 | – | -9.9% [at 102 µM] (inactive)
CC(C)(O)c1ccccc1CC[C@H](SCC1(CC(=O)O)CC1)c1cccc(/C=C/c2ccc3ccc(Cl)cc3n2)c1 | – | 1.82% [at 12.7 µM] (inactive)
CC1CCCN(C(=O)c2ccc3c(c2)C(=O)N(CCC2=CCCCC2)C3=O)C1 (centres undefined) | 39.8 µM (active) | –
Cc1nc2ccccc2c(=O)n1NC(=O)c1ccc(Cl)c([N+](=O)[O-])c1 | – | -4.51% [at 2.33 µM] (inactive)
COc1cccc(CNc2nc(C(F)(F)F)nc3ccccc23)c1 | inactive | –
COc1cc(NC(=O)CN2C(=O)NC(C)(c3ccc(OC(F)F)cc3)C2=O)cc(OC)c1OC (centres undefined) | inactive | –
CCOc1ccc(N2C(=O)CN(c3cccc4ccccc34)C2=S)cc1 | inactive | –
Cn1c(=O)n(C)c2cc(C(=O)Nc3ccc4c(c3)OCO4)ccc21 | – | -4.52% [at 102 µM] (inactive)
COc1cccc(CNC(=O)c2ccc3c(Cl)c4c(nc3c2)CCCC4)c1 | inactive | –
CCOC(=O)C1(CCOc2ccccc2)CCN(Cc2ccc(C#CCCO)cc2)CC1 | – | -13.7% [at 102 µM] (inactive)
O=C(N/N=C/c1ccc2c(c1)OCO2)c1ccc(Cn2cc([N+](=O)[O-])cn2)o1 | inactive | –
N#Cc1ccccc1CN1C(=O)S/C(=C/c2cccn2-c2cccc(C(=O)O)c2)C1=O | 44.7 µM (active) | –
Cc1nc2ccc(NC(=S)N3CCC(C)CC3)cc2nc1C | 44.7 µM (active) | –
Cc1ccc(C)c(N2CCN(C(=O)Cc3c(C(=O)O)c(C)cn3C)CC2)c1 | inactive | –
O=C(c1ccncc1)N1CCN(c2ccc3ccccc3n2)CC1 | – | 25% [at 12.7 µM] (inactive)
CCCCn1c(N)c(N(CCOC)C(=O)c2sc3ccccc3c2Cl)c(=O)[nH]c1=O | – | 0.384% [at 0.501 µM] (inactive)
O=C(Cn1cnc2c(oc3ccccc32)c1=O)Nc1ccc(OC(F)(F)F)cc1 | inactive | –
O=C(CSc1nccn1C1CCCC1)Nc1cc(C(F)(F)F)ccc1Cl | 12.6 µM (active) | –
Cc1cc(O)c(NC(=O)c2ccc(C)c([N+](=O)[O-])c2)cc1C | – | 5.04% [at 102 µM] (inactive)

— PubChem BioAssay AID504332 (National Center for Advancing Translational Sciences (NCATS), 2011)
